# High-throughput results from PubChem BioAssay.
# Mtb UGM inh – M. tuberculosis UGM enzyme inhibitors, primary screen, biochemical, fluorescence polarization, single point; UDP-galactopyranose mutase (Mycobacterium tuberculosis (strain ATCC 25618 / H37Rv)), …; purified UGM, fluorescence polarization probe displacement; 0.06% of 320,000 active; inhibition, % at 10 µM; in the data active = inhibition above about 10%, passing the limit was not always enough
# Rv3671c inh – Rv3671c serine protease inhibitors, primary screen, biochemical, fluorescence polarization, M. tuberculosis H37Rv | inhibition, % at 5.96 µM | 0.048% of 320,000 active; in the data active = inhibition above about 38%;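 also: extracellular domain of Rv3671c used as enzyme; 0% = enzyme with DMSO and 100% = no enzyme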
# GDH-TPI counter-1 – GDH-TPI coupling enzyme inhibitors, primary screen, artefact control for M. tuberculosis FBA inhibitor project, biochemical, absorbance, full deck. GDH-TPI coupled enzyme counterscreen, NADH absorbance. inhibition, % at 4.8 µM. 1.2% of 360,000 active; in the data active = inhibition above about 30%;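 also: 0% = DMSO wells and 100% = wells lacking the enzyme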
# FBA Mtb inh – Mtb FBA enzyme inhibitors, primary screen, biochemical, fluorescence, strain H37Rv | purified M. tuberculosis FBA, fluorescence read-out | inhibition, % at 1 µM | 2.3% of 360,000 active | AID 588726, 2011;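 also: 0% = vehicle and 100% = reference inhibitor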
# Target sequence (P9WQA3 whole entry, looked up): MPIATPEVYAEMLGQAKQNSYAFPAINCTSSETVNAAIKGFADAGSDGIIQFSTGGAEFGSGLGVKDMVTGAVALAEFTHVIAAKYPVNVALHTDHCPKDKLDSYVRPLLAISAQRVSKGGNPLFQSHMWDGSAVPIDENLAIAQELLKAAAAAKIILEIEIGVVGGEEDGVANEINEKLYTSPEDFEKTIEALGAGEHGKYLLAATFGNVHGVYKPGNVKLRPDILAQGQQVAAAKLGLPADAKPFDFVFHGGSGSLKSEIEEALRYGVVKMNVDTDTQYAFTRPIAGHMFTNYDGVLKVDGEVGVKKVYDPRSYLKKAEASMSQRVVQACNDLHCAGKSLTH
# Mtb FBA inh conf – M. tuberculosis aldolase blockers, biochemical, fluorescence, strain H37Rv, confirmation; inhibition, % at 1 µM; shares compounds with FBA Mtb inh; purified M. tuberculosis FBA, fluorescence read-out; 78% of 5,600 active;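 also: 0% = vehicle wells and 100% = reference inhibitor wells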
# GDH-TPI counter-2 – GDH-TPI coupling enzyme inhibitors, artefact control for M. tuberculosis FBA inhibitor project, biochemical, fluorescence, high throughput; shares compounds with FBA Mtb inh; GDH-TPI coupled enzyme counterscreen; inhibition, % at 1 µM; 81% of 5,600 active; AID 652141, 2013; in the data active = inhibition above about 10%
# The depositor's hits bear a star; . = not tested or not shown; + = active, no number. A selection: hits, their analogues and other compounds. The true share with any hit is near 3.5%. Rule as the data show it, unless noted: active = inhibition above about 27%; inactive = the rest.
SMILES,Mtb UGM inh,Rv3671c inh,GDH-TPI counter-1,FBA Mtb inh,Mtb FBA inh conf,GDH-TPI counter-2
COc1ccc([N+](=O)[O-])cc1NC(=O)c1ccc(CN(c2ccccc2)S(C)(=O)=O)cc1,1,-15,13,-1,.,.
CCOc1ccc(C(=O)NC(=S)NCc2cccnc2)cc1[N+](=O)[O-],2,-16,5,-2,.,.
NS(=O)(=O)c1ccc(Nc2nc3ccccc3nc2NS(=O)(=O)c2cccc([N+](=O)[O-])c2)cc1,4,11,12,0,.,.
COC(=O)C1(C)Nc2ccccc2C(=O)N1c1ccccc1C (configuration not stated),0,2,16,52*,102*,71*
COc1cc(OC)cc(-c2oc3cccnc3c2C#CCCO)c1,1,-10,11,42*,-5,-5
CC1CCN(S(=O)(=O)c2cn(CC(=O)Nc3cccc(C#N)c3)cn2)CC1,1,3,17,39*,80*,65*
Cc1c(OC(C)C(=O)NCC(O)c2ccccc2)ccc2c3c(c(=O)oc12)CCCC3 (configuration not stated),2,0,21,48*,+,197*
Cc1ccc2cc(C#N)c(NCCNC(=O)C3CC3)nc2c1C,2,-3,-2,32*,133*,111*
O=C(CC(=O)Nc1cccc(F)c1)Nc1cccc(F)c1,0,-9,-13,-1,.,.
CCN(CC)S(=O)(=O)c1ccc(Cl)c(C(=O)Nc2cc(C)nn2-c2ccccc2C(F)(F)F)c1,1,5,.,.,.,.
C[C@@H]1CN(C(=O)c2ccc(OC3CCN(S(=O)(=O)N(C)C)CC3)cc2)C[C@H](C)O1,2,-9,8,1,.,.
CC(=O)Nc1sc(N/N=C/c2ccc(C)cc2)nc1-c1ccc(C)cc1,-1,3,7,1,.,.
COC(=O)c1cc(NC(=O)CN(C)Cc2ccccc2)cc(C(=O)OC)c1,-1,-6,14,35*,26,22*
O=C(/C=C/c1ccccc1)NCCc1nc2ccccc2[nH]1,-5,2,3,2,.,.
COc1ccc(-c2cc(=O)oc3cc(OCC(=O)N(C)C)ccc23)cc1,3,-8,21,7,.,.
Cc1cc(=O)oc2cc(OCC(=O)NC3(C#N)CCCCC3)ccc12,.,.,12,77*,58*,58*
COC(=O)c1cc2c(ccn2-c2ccc(F)cc2)n1CC(=O)N1CCN(C(=O)c2ccco2)CC1,4,-3,12,29*,+,197*
O=S1(=O)C=C[C@@H](CO)N1Cc1ccc(Br)cc1,.,.,.,3,.,.
CCOC(=O)c1nn(-c2ccc(Cl)cc2)c2nc(-c3ccc(C)cc3)c(C#N)c(=O)n12,2,-9,6,6,.,.
O=c1oc2ccccc2cc1-c1cn2cccnc2n1,-1,-22,45*,29*,+,196*
O=C1c2ccccc2NC(c2ccccc2)N1CCCN1CCOCC1 (configuration not stated),-2,-2,9,48*,123*,107*
O=C1N=C(c2ccccc2)C(c2ccccc2)N1 (configuration not stated),0,4,0,91*,1,4
CCOC(=O)Cn1c(-c2ccccn2)nc2ccccc21,-3,-1,10,35*,91*,79*
COc1ccccc1CN(C(=O)CNC(=O)c1ccco1)C(C(=O)NCC1CCCO1)c1ccc(OC)c(OC)c1 (configuration not stated),-1,5,-4,1,.,.
CCC1CN(C(=O)NCc2cccc(OC)c2)c2ccccc2O1 (configuration not stated),-1,.,3,68*,0,-6
SMILES,Mtb UGM inh,Rv3671c inh,GDH-TPI counter-1,FBA Mtb inh,Mtb FBA inh conf,GDH-TPI counter-2
CCCCCOc1ccc(C(=O)CCC(=O)Nc2ccc(NC(C)=O)cc2)cc1,2,9,1,2,.,.
C[C@@H]1CN([C@H](C)CO)S(=O)(=O)c2ccc(Br)cc2O[C@H]1CN(C)C(=O)Cc1ccccn1,.,.,2,-3,.,.
Cc1cccc(C)c1NC(=O)COc1ccc2c(C)c(Cc3ccccc3)c(=O)oc2c1,2,-4,16,57*,+,193*
OC(c1ccc(F)cc1)(C1CCCCC1)C(CN1CCOCC1)c1ccccc1 (configuration not stated),4,-6,-3,1,.,.
CN(CC(=O)Nc1ccccc1C(=O)NC1CC1)Cc1cccs1,0,-3,6,-3,.,.
COc1cc2[nH]c(-c3cccc(F)c3)cc(=O)c2cc1OC,1,-1,-4,28*,82*,64*
O=C1NC(=S)N/C1=C/c1cccc([N+](=O)[O-])c1O,2,0,5,-6,.,.
Cc1cc(OCC(=O)Nc2ccc(CN3CCOCC3)cc2)c2c(C)c(C)c(=O)oc2c1,-3,-3,3,71*,+,+
CC(NCC(=O)Nc1ccccc1C(=O)NC1CC1)c1ccc(F)cc1F (configuration not stated),0,-6,3,1,.,.
O=Cc1cn(CCOc2ccccc2)c2ccccc12,3,-2,-13,0,.,.
O[C@@H]1CN(Cc2ccc(-n3cccn3)cc2)CC[C@H]1N1CCN(c2ccccc2F)CC1,2,4,-1,0,.,.
O=C(O)CN1C(=O)/C(=C/c2cccc(Cl)c2)Oc2ccccc21,2,-5,18,67*,+,+
CN(C)c1ccc(/C=C/c2ccc3c4ccccc4ccc3[n+]2-c2ccccc2)cc1,.,.,9,36*,122*,101*
CN(C)c1ccc(C=C2C(=O)NC(=S)NC2=O)cc1,.,.,27,-7,.,.
Cc1ccc(S(=O)(=O)N/N=C\c2cc3c(cc2Br)OCO3)cc1,3,-7,8,42*,9,-4
CC(=O)N1CCC2(CC1)CC(=O)c1cc(Cl)ccc1O2,0,1,1,8,.,.
CC(Oc1cccc(Cl)c1)C(=O)Nc1ccc(S(=O)(=O)N(C)C2CCN(C)CC2)cc1 (configuration not stated),1,1,-3,6,.,.
CCCc1nnc(SCC(=O)Nc2ccc(NC(C)=O)cc2)n1-n1cccc1,2,-4,1,0,.,.
C/C(=N\NC(=O)c1ccccc1)c1cc2cc([N+](=O)[O-])ccc2oc1=O,5,-2,17,-8,.,.
COc1cc2sc3cc(NCc4ccc(C)o4)ccc3c(=O)c2cc1OC,0,-20,20,33*,131*,126*
CCOCCCNC(=S)Nc1ccc2nc(N3CCOCC3)cc(C)c2c1,-1,-12,-3,32*,+,+
CC(C#N)(NC(=O)CN1CCN(S(=O)(=O)c2ccccc2C#N)CC1)C1CC1 (configuration not stated),1,5,11,2,.,.
Cc1ccc(Cl)cc1N1CCN(S(=O)(=O)c2cc3c(cc2C)NC(=O)CO3)CC1,-2,-3,-5,0,.,.
Cc1cccc(-c2cc(NCCc3cccnc3)n3nccc3n2)c1,.,.,4,32*,46*,35*
Cc1nc2nc(-c3ccco3)nn2c(C)c1Cl,0,-3,10,38*,37*,35*
